{"source": "the OligoGym collection", "data": [{"molecular_target": "YY2", "assay": "pooled miR-30 sensor sort-seq; sequence = guide strand", "details": "shRNA", "values": [{"sequence": "TTGTGTCTGCAACATAAGCATT", "sensor-assay potency score (higher = more potent)": -1.56}, {"sequence": "TAGGGGACCACATAGTCACGGA", "sensor-assay potency score (higher = more potent)": -0.62}, {"sequence": "TTGACTGAGCGAACTTCCTGTT", "sensor-assay potency score (higher = more potent)": -0.213}, {"sequence": "TTTGACCTGCATTTGCTTCTGC", "sensor-assay potency score (higher = more potent)": 0.61}, {"sequence": "TTTAGTAAATTCTGCCAGCTGT", "sensor-assay potency score (higher = more potent)": -0.34}, {"sequence": "TTGAGCTCTCAAGAAAAGCTTT", "sensor-assay potency score (higher = more potent)": -0.69}, {"sequence": "TTCTGCTCCCACTTCCTCGTGC", "sensor-assay potency score (higher = more potent)": 0.239}, {"sequence": "TCAAGTACTCGGAATAATCAGG", "sensor-assay potency score (higher = more potent)": -0.787}, {"sequence": "TCGTCTTCAATGCTATCCGGGA", "sensor-assay potency score (higher = more potent)": -0.643}, {"sequence": "TAGCTGGTTGTCTGAGTCGCAA", "sensor-assay potency score (higher = more potent)": -1.47}, {"sequence": "TGTCTGAGTCGCAATAGCCCAC", "sensor-assay potency score (higher = more potent)": -0.97}, {"sequence": "TACTGGACGCTTTCCGTCGGAA", "sensor-assay potency score (higher = more potent)": -1.27}]}, {"molecular_target": "ZBTB24", "assay": "pooled miR-30 sensor sort-seq; sequence = guide strand", "details": "shRNA", "values": [{"sequence": "TTAAATTCTGCAGTTGCTCTGG", "sensor-assay potency score (higher = more potent)": 0.17}, {"sequence": "TGTAGCTGAAGAATATTCCTGA", "sensor-assay potency score (higher = more potent)": 0.823}, {"sequence": "TTGAGAAGTATTCACTACTGGC", "sensor-assay potency score (higher = more potent)": 0.328}, {"sequence": "TTAAGTTTGACGGATCTCCAAA", "sensor-assay potency score (higher = more potent)": -1}, {"sequence": "TTGGAAGTCTGTGTAAGCCTTT", "sensor-assay potency score (higher = more potent)": -0.108}, {"sequence": "TTAAGAACTGAGCAGTAGCCAG", "sensor-assay potency score (higher = more potent)": -1.12}, {"sequence": "TTAGGGATAACAACCACTGGGG", "sensor-assay potency score (higher = more potent)": -0.555}]}]}
